# Screening data: PubChem BioAssay, National Center for Advancing Translational Sciences (NCATS)
# Sampled rows, rich in hits. Any-hit rate of the full collection: about 12%.
# JMJD2A Tudor inh: qHTS Assay for Inhibitors of JMJD2A-Tudor Domain; AlphaScreen JMJD2A-Tudor / H3K4me3 peptide binding; hit rate 4.4% among 390,000; Potency, µM (doses to about 114 µM), inactives show at the top dose activity change, negative = inhibition, usual class: inhibitors; further: on the % scale 0 is the no-effect control and ±100 the full control effect; nearly all actives have a fitted effect of over 50% in size
# G9a inh: qHTS Assay for Inhibitors of Histone Lysine Methyltransferase G9a; hit rate 8.8% among 350,000; Potency, µM (highest dose often 102 µM), without a hit: at the top dose activity, negative = inhibition, most hits filed as inhibitors; G9a H3K9 monomethylation, AlphaScreen, 2 h; Histone-lysine N-methyltransferase EHMT2 (Homo sapiens), Q96KQ7; further: on the % scale 0 is the no-effect control and ±100 the full control effect; nearly all actives have a fitted effect of over 75% in size
# Target sequence (Q96KQ7 913-1193 limits assumed): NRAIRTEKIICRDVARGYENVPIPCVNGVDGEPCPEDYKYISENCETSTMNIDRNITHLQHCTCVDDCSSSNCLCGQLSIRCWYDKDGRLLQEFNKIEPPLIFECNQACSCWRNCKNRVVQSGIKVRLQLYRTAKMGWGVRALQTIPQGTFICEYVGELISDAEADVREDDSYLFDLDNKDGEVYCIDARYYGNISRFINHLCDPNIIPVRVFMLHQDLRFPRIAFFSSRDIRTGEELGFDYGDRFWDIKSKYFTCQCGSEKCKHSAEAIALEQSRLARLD
#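 AlphaScreen read-out: biotin-H3K9 peptide (500 nM) methylation by 20 nM enzyme with 20 uM SAM, 2 h at room temperature after 15 min compound preincubation; anti-monomethyl H3K9 antibody plus donor/acceptor beads, 10 min dark.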
# Sfp inh: qHTS Assay for Inhibitors of Bacillus subtilis Sfp phosphopantetheinyl transferase (PPTase); 4'-phosphopantetheinyl transferase ffp (Bacillus subtilis), Q9F4F7; Biochemical Sfp PPTase activity, qHTS; Potency, µM, for inactives: largest response in the series, negative = inhibition, hits mostly inhibitors; hit rate 3.5% among 310,000; AID 1490, 2009;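 further: the enzyme is Sfp with the accession as filed and its product quenches rhodamine fluorescence; 0% = enzyme reaction without inhibitor and -100% = no enzyme wells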
#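 Fluorescence-quenching assay with 15 nM Sfp, 5 uM rhodamine-CoA and 12.5 uM BHQ-2-labelled ybbR peptide in pH 7.6 Hepes/MgCl2 buffer. Enzyme was pre-incubated with compound for 15 min at room temperature. Rate was taken from the 30-min fluorescence change (525/598 nm).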
# HP1b chromo inh: HTS for Inhibitors of HP1-beta Chromodomain Interactions with Methylated Histone Tails. Chromobox protein homolog 1 (Homo sapiens), P83916. AlphaScreen HP1-beta / biotin-H3K9me3 peptide binding. Potency, µM (top dose mostly 114 µM), inactives show at the highest dose activity change, negative = inhibition, usual class: inhibitors. hit rate 0.56% among 390,000. AID 540317, 2011; further: nearly all actives have a fitted effect of over 70% in size
# Target sequence (P83916 whole entry, looked up): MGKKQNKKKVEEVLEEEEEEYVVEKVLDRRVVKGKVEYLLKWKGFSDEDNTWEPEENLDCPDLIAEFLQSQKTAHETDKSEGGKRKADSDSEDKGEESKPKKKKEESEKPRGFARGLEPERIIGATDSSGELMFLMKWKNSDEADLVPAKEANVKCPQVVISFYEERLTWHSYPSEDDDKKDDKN
#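 HP1-beta protein (50 nM final) preincubated 30 min at room temperature with biotinylated H3(1-18)K9me3 peptide (50 nM) in PBS pH 7.4, 0.01% Tween-20, then compound added for 30 min. AlphaScreen streptavidin donor/nickel chelate acceptor beads (10 ug/mL final), 30 min dark, luminescence read.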
# BAZ2B inh: qHTS Assay for Inhibitors of BAZ2B; Potency, µM (highest dose often 114 µM), inactives show top-dose activity change, negative = inhibition, actives largely listed as inhibitors; AID 504333, 2011; AlphaScreen BAZ2B-H3K14Ac peptide displacement; hit rate 4.4% among 360,000; further: on the % scale 0 is the no-effect control and ±100 the full control effect; nearly all actives have a fitted effect of over 60% in size
#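 Compounds, titrated to a top concentration of 110 uM, were incubated 30 min at room temperature with preformed BAZ2B/acetyl-K14 H3 peptide complex (50 nM each). Proximity signal was measured by AlphaScreen after 20 min with beads.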
# * = called active by the depositor; u = inconclusive; x = no result shown; [ ] = dose if it differs, or a comment. The call rests on the fitted dose curve; in most records, active means well fitted curve in the direction sought with a large enough effect; inconclusive means small, poorly fitted or top-dose-only effect, or another doubt; inactive means no such curve, though single readings can be large; an effect the other way counts as inactive or inconclusive. Potency means the concentration at half of the fitted maximal effect.
SMILES,JMJD2A Tudor inh,G9a inh,Sfp inh,HP1b chromo inh,BAZ2B inh
Cc1c(C(=O)Nc2cccnc2Cl)oc2ccccc12,7.8%,-2.9%,13.2%,26.9%,2.7%
COc1ccc(C(=O)N2CCN(C(=O)CC(C)C)CC2)cc1OC,-6.9%,u,9.4%,13.1%,0.1%
CC(C)c1ccc(NC(=S)NCCc2c[nH]c3ccccc23)cc1,u,44.7µM*,13.9%,u,35.5µM*
Nn1c(SCc2ccccc2)nnc1-c1ccccn1,6.3%,-7.5%[12.7 µM],1.5%,39.9%,14.1µM*
Cc1cc(N2C(=O)C(O)=C(C(=O)c3ccco3)C2c2ccccc2F)no1 (stereo not drawn),-31.4%,79.4µM*,0.5%,13.4%,u
CC(=O)N1CCc2cc(CNC(=O)Nc3ccccc3C(F)(F)F)ccc21,-26.5%,3.2%[59 µM],x,9.1%[57 µM],0.6%
CCOC(=O)c1c(NC(C)=O)c2c3c(sc2n1Cc1nc(-c2ccc(Cl)cc2)oc1C)CCCC3,-7.3%,-2.0%[59 µM],x,26.0%,-0.2%
C=CCC1C=CC(Oc2ccc(F)cc2C)C(CO)O1 (stereo not drawn),x,x,9.1%,x,x
CCN(CC(=O)Nc1ccc(NC(C)=O)cc1)C(=O)c1cccc(-n2cccc2)c1,-32.2%,50.1µM*,x,u,50.1µM*
CCCc1nnc(NC(=O)c2nc(S(=O)(=O)Cc3ccc(C)cc3)ncc2Cl)s1,-16.5%,12.6µM*,-14.1%,55.0%,-20.2%
Cc1ccc(S(=O)(=O)N2CCC(C(=O)OCc3c(C)noc3C)CC2)cc1C,-4.1%,39.8µM*,x,28.5%,5.8%
CN(CC(=O)Nc1c(Cl)cccc1Cl)C(=O)CCC(=O)c1ccccc1,-0.7%,50.1µM*,x,34.6%,2.1%
Cc1ccc(-c2cn3c(n2)sc2cc(C(=O)NCc4cccs4)ccc23)cc1,-16.4%,-8.5%[59 µM],x,33.2%,-7.5%
CCn1c(SCC(=O)Nc2cc(Cl)ccc2OC)nc2c([nH]c3ccccc32)c1=O,-7.4%,3.6%[59 µM],x,26.3%[57 µM],2.5%
Nc1nonc1-c1nc2ccccc2n1CC(=O)Nc1cccc(C(F)(F)F)c1,-10.7%,47.2%[59 µM],x,87.2%,0.4%
C=C1C(=O)C=C2CN(C(=O)c3ccccc3)[C@@](Cc3ccc(F)cc3)(C(=O)OC)[C@@H]12,-29.0%,8.91µM*,10µM*,10.8%,-7.4%
COc1ccc(N2CCN(Cc3csc(C)c3-c3ccc(C)cc3)CC2)cc1,12.6µM*,11.2µM*,-21.4%,35.5µM*,28.2µM*
CCC(NC(=O)Nc1nccs1)(C(F)(F)F)C(F)(F)F,-5.1%,u,-2.1%,14.2%,10.1%
CCC(C)Nc1nc(N)c([N+](=O)[O-])c(Nc2cc(OC)ccc2OC)n1 (stereo not drawn),39.8µM*,u,-11.8%,u,17.8µM*
Cc1cccc(C(=O)Nc2cc3c(cc2N2CCOCC2)n(C)c(=O)n3C)c1,-7.2%,-2.2%[59 µM],x,6.2%,-31.8%
CCOC(=O)c1ccc(N=Nc2c(C)[nH]n(-c3ccccc3)c2=O)cc1,u,3.98µM*,-14.8%,-27.0%,u
O=C(Nc1cccc(C(F)(F)F)c1)Oc1ccc(Cl)c2cccnc12,39.8µM*,132.1%,20.4%,2.5%[57 µM],17.8µM*
CC(=O)c1cccc(Nc2nc(-c3sc(N)nc3C)cs2)c1,u,79.4µM*,-6.6%,u,35.5µM*
O=C(C1=C(O)C(=O)N(CCN2CCOCC2)C1c1ccc(F)cc1)c1cc2ccccc2o1 (stereo not drawn),-25.3%,35.5µM*,21.1%,11.3%[57 µM],-24.0%
Cc1cc(C)c(NC(=O)C(C)Sc2nnc(-c3ccco3)n2-c2ccccc2)c(C)c1 (stereo not drawn),x,-8.9%,13.1%,x,-11.5%
COc1cccc(C2C(C#N)=C(N)Oc3c2oc(CO)cc3=O)c1 (stereo not drawn),0.6%,1.7%[59 µM],11.7%,40.8%,-3.4%
